Assay outcomes from PubChem.
MITF primary: inhibitors of human MITF. AID 1259374. inhibition, % at 2.6 µM. AlphaScreen MITF homodimerization, bead proximity signal. 650,000 compounds, 0.91% hits; in the data active means inhibition above about 50%;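 further: 0% = vehicle wells with protein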
FBW7 act: activators of human E3 ligase FBW7. Q969H0. AlphaScreen FBW7–phospho-cyclin E peptide binding, activator screen. normalized activity (activation), % at 26.1 µM. 650,000 compounds, 0.13% hits. AID 1259310; in the data active means normalized activity above about 1.9%;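 further: purified mutant Fbw7 with reduced substrate affinity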
Target sequence (Q969H0 whole entry, looked up): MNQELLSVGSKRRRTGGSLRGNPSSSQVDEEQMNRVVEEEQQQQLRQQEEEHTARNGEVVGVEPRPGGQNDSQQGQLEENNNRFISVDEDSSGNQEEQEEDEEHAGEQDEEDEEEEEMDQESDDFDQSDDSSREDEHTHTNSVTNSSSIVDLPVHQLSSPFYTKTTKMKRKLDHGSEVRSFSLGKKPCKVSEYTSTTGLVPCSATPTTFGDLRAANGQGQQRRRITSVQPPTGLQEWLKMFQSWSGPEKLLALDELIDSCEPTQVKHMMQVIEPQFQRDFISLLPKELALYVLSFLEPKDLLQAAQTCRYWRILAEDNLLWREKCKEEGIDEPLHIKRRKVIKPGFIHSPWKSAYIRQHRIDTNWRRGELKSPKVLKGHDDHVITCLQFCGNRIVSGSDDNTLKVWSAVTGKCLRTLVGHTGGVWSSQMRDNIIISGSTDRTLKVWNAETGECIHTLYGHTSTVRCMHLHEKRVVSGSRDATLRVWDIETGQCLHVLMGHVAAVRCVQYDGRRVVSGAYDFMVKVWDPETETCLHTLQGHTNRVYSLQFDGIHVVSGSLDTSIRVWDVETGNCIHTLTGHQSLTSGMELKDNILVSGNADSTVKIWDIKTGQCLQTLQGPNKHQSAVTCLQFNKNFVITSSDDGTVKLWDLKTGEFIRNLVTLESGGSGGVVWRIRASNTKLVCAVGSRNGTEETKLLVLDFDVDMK
TEAD-YAP inh: TEAD-YAP interaction inhibition. 640,000 compounds, 1.4% hits. AID 1259422. inhibition, % at 9.12 µM. HEK-TIYL cells, TEAD-Gal4/YAP UAS-luciferase luminescence; in the data active means inhibition above about 32%;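 further: 0% = median of test compound wells and 100% = reference inhibitor wells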
GPR151 activ: activators of human GPR151; activation, % at 11.2 µM; Q8TDV0; PathHunter beta-arrestin GPR151 cells, luminescence; AID 1508602; 650,000 compounds, 1% hits; in the data active means activation above about 4.9%;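 further: 0% = median of compound wells and 100% = cells with positive control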
Starred values were filed as active, the others as inactive. Only some compounds are listed: those with a hit (about 3.4% of all), similar ones and a draw of the others.

O=C(Nc1cccc(C(F)(F)F)c1)C(Cl)(Cl)Cl was read as MITF primary 7, FBW7 act 0, TEAD-YAP inh 3 and GPR151 activ 0.
For COc1ccc(/C=C/c2nc3ccccc3s2)cc1S(=O)(=O)N1CCOCC1 the results were MITF primary 6, FBW7 act 0, TEAD-YAP inh -9 and GPR151 activ 0.
Screening COCCn1c(C)cc(/C=C2/C(=O)NC(=S)N(Cc3ccco3)C2=O)c1C returned MITF primary 65*, FBW7 act -1, TEAD-YAP inh -1 and GPR151 activ 1.
For c1cnc(Nc2nc(NCc3nc4ccccc4[nH]3)c3ncn(-c4ccsc4)c3n2)nc1 the results were MITF primary -18, FBW7 act 50*, TEAD-YAP inh 69* and GPR151 activ -1.
c1ccc(N2CCN(c3nc(Nc4ccc(N5CCOCC5)cc4)c4ncn(C5CCCCC5)c4n3)CC2)nc1 was read as MITF primary 52*, FBW7 act 0, TEAD-YAP inh 25 and GPR151 activ -1.
Screening Cc1ccc2oc(-c3ccc(Cl)c(N)c3)nc2c1 returned MITF primary 7, FBW7 act 0, TEAD-YAP inh 68* and GPR151 activ -10.
CCOc1nc(C)ccc1-c1noc(-c2ccccc2C)n1 was read as MITF primary 0, FBW7 act 0, TEAD-YAP inh -22 and GPR151 activ -1.
CN1CCN(c2ccc(-c3nc(NC4CC4)c4ncn(-c5ccsc5)c4n3)cc2)CC1 was read as MITF primary 5, FBW7 act 0, TEAD-YAP inh 49* and GPR151 activ 1.
For NC(=O)CSc1nc(-c2cccc([N+](=O)[O-])c2)cs1 the results were MITF primary 5, FBW7 act 0, TEAD-YAP inh -22 and GPR151 activ -4.
`O=C(NC1CC1)c1ccc2c(c1)CC(c1nc3ccc(-c4cn[nH]c4)cc3c(=O)[nH]1)CO2` (stereo not drawn) gave MITF primary 27, FBW7 act 0, TEAD-YAP inh -1 and GPR151 activ 0.
`CCOC(=O)/C(=N/O)C1=NC2(C)CCCCC2c2ccccc21` (stereo not drawn) gave MITF primary -13, FBW7 act 0, TEAD-YAP inh 2 and GPR151 activ 0.
Screening CCCCNC(=O)c1cc(-c2ccc(F)cc2)on1 returned MITF primary -14, FBW7 act 0, TEAD-YAP inh -135 and GPR151 activ 0.
`COc1ccc(/C=C/c2nc3ccccc3c(=O)o2)cc1` gave MITF primary -5, FBW7 act 0, TEAD-YAP inh 75* and GPR151 activ -10.
Screening CCOC(=O)C1CCCN(C(=O)Cc2c(F)cccc2Cl)C1 (stereo not drawn) returned MITF primary -3, FBW7 act 0, TEAD-YAP inh -4 and GPR151 activ 0.
For Cc1ccc(C(=O)NCCc2ccccc2)cc1 the results were MITF primary -7, FBW7 act 0, TEAD-YAP inh 82* and GPR151 activ -6.
Cc1ccc(C)n1-c1ccccc1N was read as MITF primary -7, FBW7 act 1, TEAD-YAP inh 51* and GPR151 activ 2.
For CC[n+]1c(/C=C/c2ccc(N(C)C)cc2)sc2ccccc21 the results were MITF primary 19, FBW7 act 0, TEAD-YAP inh 54* and GPR151 activ 0.
Screening O=c1sc2ccccc2c2c1ncn2Cc1ccccc1 returned MITF primary 3, FBW7 act 0, TEAD-YAP inh -4 and GPR151 activ 1.
Screening CN1C(=O)/C(=C2\SC(=Nc3ccc(Br)cc3)NC2=O)c2ccccc21 returned MITF primary 8, FBW7 act 0, TEAD-YAP inh -5 and GPR151 activ -1.
`Cc1ccc(-c2cn3ccccc3n2)cc1` gave MITF primary 14, FBW7 act 0, TEAD-YAP inh 53* and GPR151 activ -9.
For COc1ccc(NC(=O)c2cnc(N3CCN(c4ccccn4)CC3)c3ccccc23)cc1OC the results were MITF primary 2, FBW7 act 0, TEAD-YAP inh 84* and GPR151 activ 2.
For CC(=O)Nc1ccc(N2CCCCC2)c(C(N)=O)c1 the results were MITF primary 12, FBW7 act 0, TEAD-YAP inh 4 and GPR151 activ -1.
For CCn1nc(C)c(CNC(=O)c2ccc(OC3CCN(Cc4ccccn4)CC3)cc2)c1C the results were MITF primary 9, FBW7 act 0, TEAD-YAP inh 52* and GPR151 activ 0.
Screening O=C1CC(c2ccc3c(c2)OCCCCO3)Oc2ccccc21 (stereo not drawn) returned MITF primary 0, FBW7 act 0, TEAD-YAP inh 59* and GPR151 activ 0.
